Among the data in PubChem BioAssay (NCI) are growth values, retold here.

This is part of a sample that, as a whole, favours compounds with a hit. Of some 83,000 tested, about 20% had one in any assay.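 The endpoint reported here, percent growth, reads 100 for growth as untreated, 0 for no net growth and -100 for all cells dead.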 The source made the active and inactive calls. The calls were made as follows: active = growth percent below 10; inactive = the rest.

This experiment relates to MDA-MB-468 breast. The experiment is described as follows: NCI-60 one-dose screen, 48 h (100 = growth as untreated, 0 = no growth, -100 = all killed). To be noted: 10 µM unless noted.
As to `O=C(O)CCC(=O)OC(C1CO1)C(OC(=O)CCC(=O)O)C1CO1` (stereo not drawn), the growth was 99% (inactive).
Regarding `N#Cc1c(-c2ccccc2)[nH]c2ncc(-c3ccccc3)n2c1=O`, the growth was 91.8% (inactive).
In the case of `COc1ccc(Cc2cnc(NC(=O)c3cc(C)oc3C)s2)cc1`, the growth was 14.8% (inactive).
Consider `Nc1nc(N)c(N)c(Nc2ccc(CCO)cc2)n1`, for which the growth was 92.8% (inactive).
The same measure for `CC(CSc1n[nH]c(=S)s1)c1ccccc1` (stereo not drawn): 114% (inactive).
In the case of `CCCCOc1nc2ccc(Cl)cc2cc1/C=C/C(=O)/C=C/c1ccc(OC)cc1` it was 113% (inactive).
Take `CC[N+](CC)=c1cc2oc3cc(N(C)C)ccc3nc-2cc1C`: the growth was -14% (active).
With `CC(=O)Nc1cccc(Nc2nc(N[C@@H](C)c3ccccc3)c3ccccc3n2)c1`, the growth is -39.8% (active).
As for `CC1(C)S(=O)(=O)OCCOS1(=O)=O`, the growth was 101% (inactive).
Turning to `O=C(CSc1nnc(-c2ccc(Cl)cc2)o1)Nc1ccc(C(=O)/C=C/c2ccccc2)cc1`, the growth was 98.7% (inactive).
Turning to `Cc1nn(-c2nc3ccccc3[nH]2)c2c1C(c1ccc(OCc3ccc(F)cc3)cc1)CC(=O)N2` (stereo not drawn), the growth was 65.3% (inactive).
Regarding `Clc1ncnc2scc(C3COc4ccccc4O3)c12` (stereo not drawn), the growth is -3.8% (active).
With `O=C(CS(=O)c1oc(-c2cccs2)nc1S(=O)(=O)c1ccc(Br)cc1)c1ccccc1` (stereo not drawn), the growth is 101% (inactive).
Take `Clc1ccc(C2=Nc3cccc4cccc(c34)N2)cc1Cl`: the growth was -43.8% (active).
Consider `O=C(Nc1ccc2ncnc(Nc3ccc(Oc4cccc(F)c4)c(Cl)c3)c2c1)c1ccc(CNCCO)cc1`, for which the growth was -46% (active).
The same measure for `C=C(C)[C@@H]1CC[C@]2(C(=O)NC3CCCCC3)CC[C@]3(C)[C@H](CC[C@@H]4[C@@]5(C)CCC(=O)C(C)(C)[C@@H]5CC[C@]43C)[C@@H]12`: 83.5% (inactive).
The same measure for `O=C(NC1CCOCC1)c1ccc2c(c1)CN(c1ncc(Cc3cccc(-n4cccn4)c3)s1)CC2`: 41.4% (inactive).
Take `C[C@@H](Oc1ccc(C(=O)NS(=O)(=O)C(C)(C)C)cc1C(F)(F)F)c1ccc(Oc2ccccc2)cn1`: the growth is -13.5% (active).
Take `COc1cc2nc3cc([N+](=O)[O-])ccc3c(NCCNCC(C)(C)O)c2cc1OC`: the growth was -37.5% (active).
Consider `COc1ccc(-c2nc(SCC(C)C)nc(N/N=C\c3cccc([N+](=O)[O-])c3)c2C#N)cc1`, for which the growth was 58.1% (inactive).
In the case of `CS(=O)(=O)c1nccc(-c2c(-c3cccc(OCCN4CCOCC4)c3)nc3sccn23)n1` it was 37.6% (inactive); in that of `CCOC(=O)c1c(Cl)c2c(n1Cc1cccc(OC)c1)-c1oncc1CC2`, 11.1% (inactive).
On to `CC(C)[C@H]1c2[nH]c3ccccc3c2C[C@H]2C(=O)N(CCCCCCC(=O)NO)CC(=O)N12`, for which the growth is 64.2% (inactive).
